Screening data deposited in PubChem by several laboratories.
Rows were chosen to be rich in hits. Some 1.8% of all compounds tested hit in one or more screens of this group.
GRK2 inh: blocks RNA aptamer binding to human GRK2. P25098. bead flow cytometry, FAM-aptamer displacement from GRK2. inhibition of aptamer binding, % at 10 µM. 330,000 compounds, 0.59% hits. AID 488847;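 active = inhibition of aptamer binding above 40%, roughly 3 SD of noise, on plates passing a quality check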;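 note: median bead fluorescence of bound FAM aptamer so fluorescent compounds give negative values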
PKD1 kinase inh: blocks activity of human protein kinase D1; inhibition, % (concentration not given with the values); Q15139; AID 797; PKD1 kinase fluorescence polarization assay; 200,000 compounds, 0.056% hits
VLA-4 inh: inhibition in a human VLA-4 binding assay; P13612; AID 2557; inhibition, % (about 7 µM as worked out from the volumes in the protocol); VLA-4 expressing cells, ligand binding flow cytometry; 330,000 compounds, 0.2% hits
Pemphigus Ab inh: blocks pemphigus antibody binding to human desmoglein-3 | 310,000 compounds, 0.48% hits | binding (percent of control), % at 10 µM | P32926 | DSG3-coupled beads, scFv-anti-DSG3-GFP binding, flow cytometry; hits give low values;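 active = binding more than 3 SD below its plate's average and above zero; inconclusive = below that plate limit but binding exactly zero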;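 note: hits lower antibody fragment binding to DSG3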
HDAC3 inh: human HDAC3 inhibition | AID 2718 | 320,000 compounds, 0.15% hits | inhibition, % at 8.3 µM | O15379 | recombinant HDAC3, fluorogenic peptide/trypsin coupled, fluorescence; in the data active = inhibition above about 26%, passing the limit was not always enough; inconclusive = no clear call, values can overlap the other calls
LANA-H2A inh: blocks KSHV LANA binding to histone H2A/H2B; cell-free LANA-H2A/H2B peptide, fluorescence polarization; inhibition, % (test concentration not listed); 320,000 compounds, 0.6% hits; AID 2629; in the data active = inhibition mostly above about 10%, no sharp cut-off; inactive = mostly below about 6.7%
Target sequence (Q9QR71 whole entry, looked up): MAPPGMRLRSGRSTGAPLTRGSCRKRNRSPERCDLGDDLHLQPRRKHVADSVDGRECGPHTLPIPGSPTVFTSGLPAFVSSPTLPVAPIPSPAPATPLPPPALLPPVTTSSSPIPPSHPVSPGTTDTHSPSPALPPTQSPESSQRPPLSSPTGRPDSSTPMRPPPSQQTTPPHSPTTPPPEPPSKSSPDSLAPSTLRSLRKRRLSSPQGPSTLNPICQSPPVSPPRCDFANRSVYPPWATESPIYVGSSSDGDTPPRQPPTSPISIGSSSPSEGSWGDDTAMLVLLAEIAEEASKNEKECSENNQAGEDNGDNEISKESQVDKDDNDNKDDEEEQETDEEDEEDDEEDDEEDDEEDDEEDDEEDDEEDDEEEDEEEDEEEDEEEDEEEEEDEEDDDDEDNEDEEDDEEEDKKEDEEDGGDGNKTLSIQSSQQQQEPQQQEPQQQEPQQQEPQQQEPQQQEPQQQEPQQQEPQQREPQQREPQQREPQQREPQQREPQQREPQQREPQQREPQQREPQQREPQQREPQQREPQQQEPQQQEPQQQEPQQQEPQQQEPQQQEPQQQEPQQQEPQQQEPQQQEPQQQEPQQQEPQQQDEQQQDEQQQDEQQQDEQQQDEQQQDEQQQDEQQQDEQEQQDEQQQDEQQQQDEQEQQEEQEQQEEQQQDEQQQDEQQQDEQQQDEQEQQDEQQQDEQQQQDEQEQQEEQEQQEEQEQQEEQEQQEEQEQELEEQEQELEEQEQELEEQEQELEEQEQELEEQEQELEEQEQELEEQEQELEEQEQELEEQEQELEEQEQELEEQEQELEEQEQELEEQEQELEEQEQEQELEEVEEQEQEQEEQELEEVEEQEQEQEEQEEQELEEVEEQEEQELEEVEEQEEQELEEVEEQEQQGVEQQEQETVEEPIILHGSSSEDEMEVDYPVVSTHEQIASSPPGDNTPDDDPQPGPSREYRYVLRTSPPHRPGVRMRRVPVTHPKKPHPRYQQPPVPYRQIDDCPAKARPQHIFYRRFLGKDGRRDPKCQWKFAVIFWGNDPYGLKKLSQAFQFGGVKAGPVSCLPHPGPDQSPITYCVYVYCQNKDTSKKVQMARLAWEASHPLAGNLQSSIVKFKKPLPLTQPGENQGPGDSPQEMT
VLA-4 allo CP: human VLA-4 allosteric modulation in cherry picked compounds | shares compounds with VLA-4 inh | U937 cells, HUTS-21 LIBS mAb binding, flow cytometry; LDV ligand present at threefold Kd | inhibition, % at 6.7 µM | 1,300 compounds, 2% hits | AID 2813; in the data active = inhibition above about 40%;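 note: 0% = ligand without compound and 100% = no ligand background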
Numbers without * were called inactive. Cut-off read from the data, not from the text of the source, unless noted: active = inhibition above about 50%; inactive = the rest.

Results for CCc1cc(=O)[nH]c(-n2[nH]c(-c3ccccc3)cc2=O)n1 ?
GRK2 inh: 2; PKD1 kinase inh: -8; VLA-4 inh: -9; Pemphigus Ab inh: 96; HDAC3 inh: 7; LANA-H2A inh: 2; VLA-4 allo CP: 4

How did COC(=O)c1ccsc1NC(=O)CN1C(=O)CCC1=O do in these assays?
GRK2 inh: 4; VLA-4 inh: 52*; Pemphigus Ab inh: 97; HDAC3 inh: 6; LANA-H2A inh: -6; VLA-4 allo CP: 0

How did CCOC(=O)c1nnn(-c2nonc2-n2cccc2)c1C do in these assays?
GRK2 inh: 2; PKD1 kinase inh: -6; VLA-4 inh: 13; Pemphigus Ab inh: 113; HDAC3 inh: 0; LANA-H2A inh: -1

Results for Cc1ccc(C(=O)NC(=S)Nc2ccc(NC(=O)c3cccc(Cl)c3)cc2)cc1 ?
PKD1 kinase inh: -2; VLA-4 inh: 47; Pemphigus Ab inh: 101; HDAC3 inh: 4; LANA-H2A inh: 1; VLA-4 allo CP: 8

Results for O=C1CSCN1c1ccc(Cl)c(Cl)c1 ?
GRK2 inh: 5; PKD1 kinase inh: 3; VLA-4 inh: -2; Pemphigus Ab inh: 80; HDAC3 inh: -3; LANA-H2A inh: 0

How did O=C(O)c1ccc(NC2OC[C@@H](O)[C@H](O)[C@H]2O)cc1 (stereo partly specified) do in these assays?
GRK2 inh: 11; VLA-4 inh: 59*; Pemphigus Ab inh: 127; HDAC3 inh: 6; LANA-H2A inh: -4; VLA-4 allo CP: -6

How did COc1ccccc1NC(=O)Nc1cnccn1 do in these assays?
GRK2 inh: 2; PKD1 kinase inh: 1; VLA-4 inh: 54*; Pemphigus Ab inh: 90; HDAC3 inh: 3; LANA-H2A inh: 9; VLA-4 allo CP: 0

How did O=C(NCC1CCCN1S(=O)(=O)c1cccs1)c1cccc([N+](=O)[O-])c1 (stereo unspecified) do in these assays?
GRK2 inh: 0; VLA-4 inh: 7; Pemphigus Ab inh: 110; HDAC3 inh: -10; LANA-H2A inh: -3

What do the screens show for `CCn1c(SCC(=O)Nc2ccc(OC)cc2)nc2nc3c(cc2c1=O)COC(C)(C)C3`?
GRK2 inh: 2; VLA-4 inh: 15; Pemphigus Ab inh: 94; HDAC3 inh: -2; LANA-H2A inh: 3

What do the screens show for `Cc1cc(C)cc(-c2nnc(SCC(=O)c3c(N)n(C4CC4)c(=O)[nH]c3=O)o2)c1`?
Pemphigus Ab inh: 106

How did CC(C)CN(C(=O)c1cccs1)C1CCS(=O)(=O)C1 (stereo unspecified) do in these assays?
Pemphigus Ab inh: 98

What do the screens show for `O=C(Nc1ccc(Br)cc1)NC1CCCCCCC1`?
GRK2 inh: 28; VLA-4 inh: 5; HDAC3 inh: -7; LANA-H2A inh: -1

What do the screens show for `Cc1cc(C)c2nc(N3C(=O)C(O)=C(C(=O)c4ccco4)C3c3cccc(O)c3)sc2c1` (stereo unspecified)?
GRK2 inh: 2; VLA-4 inh: -10; Pemphigus Ab inh: 102; HDAC3 inh: -2

How did O=C(O)c1ccc(CSc2nnc(-c3ccc(Cl)cc3)o2)cc1 do in these assays?
GRK2 inh: 3; VLA-4 inh: 5; Pemphigus Ab inh: 111; HDAC3 inh: 0; LANA-H2A inh: 1

How did COc1ccc(OC)c(-c2cc(C(=O)N3CCN(c4ncccn4)CC3)c3ccccc3n2)c1 do in these assays?
GRK2 inh: 0; PKD1 kinase inh: 12; VLA-4 inh: 95*; Pemphigus Ab inh: 103; HDAC3 inh: 10; LANA-H2A inh: 0; VLA-4 allo CP: -1

Results for CC1=CC(c2ccccc2)=Nc2ccc(C)cc2N1 ?
GRK2 inh: 4; PKD1 kinase inh: -3; VLA-4 inh: 66*; Pemphigus Ab inh: 97; HDAC3 inh: 3; LANA-H2A inh: -1; VLA-4 allo CP: 0

What do the screens show for `C[C@H](Cc1ccccc1)Nc1ncnc2c1ncn2[C@@H]1O[C@H](CO)[C@@H](O)[C@H]1O`?
GRK2 inh: 0; VLA-4 inh: 59*; Pemphigus Ab inh: 99; HDAC3 inh: -8; LANA-H2A inh: -11; VLA-4 allo CP: 4

How did N#Cc1ccc(OCC(=O)OCC(=O)N2CCc3ccccc32)cc1 do in these assays?
Pemphigus Ab inh: 101

How did Cc1cccc(-n2c(Cc3cc(=O)[nH]c(=O)[nH]3)nnc2SCC(=O)N2CCCCC2)c1 do in these assays?
GRK2 inh: 1; PKD1 kinase inh: -7; VLA-4 inh: 54*; Pemphigus Ab inh: 104; HDAC3 inh: 7; LANA-H2A inh: 2; VLA-4 allo CP: 10

How did O=C(C[n+]1ccc(/C=N/O)cc1)NCc1ccccc1 do in these assays?
GRK2 inh: 19; VLA-4 inh: 13; Pemphigus Ab inh: 111; HDAC3 inh: -5; LANA-H2A inh: 1

How did CCCCc1ccc(NS(=O)(=O)c2cccc(C(=O)N3CCNC(=O)C3)c2)cc1 do in these assays?
Pemphigus Ab inh: 101

What do the screens show for `COc1ccc(CC(=O)NCC(=O)N/N=C/c2ccc(C)o2)cc1`?
GRK2 inh: 1; PKD1 kinase inh: 12; VLA-4 inh: 9; Pemphigus Ab inh: 94; HDAC3 inh: inconclusive; LANA-H2A inh: 4

How did O=C(CCC(=O)N(CC(=O)NC1CCCC1)c1cccc(F)c1)Nc1nccs1 do in these assays?
GRK2 inh: 0; VLA-4 inh: -5; Pemphigus Ab inh: 104; HDAC3 inh: -1; LANA-H2A inh: 5

What do the screens show for `CCn1c(-c2ccc(-c3ccccc3)cc2)c[nH]c1=S`?
GRK2 inh: 0; PKD1 kinase inh: -1; VLA-4 inh: 93*; Pemphigus Ab inh: 107; HDAC3 inh: -3; LANA-H2A inh: -8; VLA-4 allo CP: 9

How did COc1ccc(/C=C\C(=O)NCc2ccc3c(c2)cc(C)n3C)cc1OC do in these assays?
GRK2 inh: 4; PKD1 kinase inh: -7; VLA-4 inh: 58*; Pemphigus Ab inh: 107; HDAC3 inh: 6; LANA-H2A inh: 0; VLA-4 allo CP: 2

How did Cc1cc(C)cc(N(CC(=O)Nc2ccc(Br)cc2)S(=O)(=O)c2c(C)[nH]c(=O)[nH]c2=O)c1 do in these assays?
GRK2 inh: 2; VLA-4 inh: 2; Pemphigus Ab inh: 102; HDAC3 inh: -1; LANA-H2A inh: -1; VLA-4 allo CP: 12

Results for COc1ccccc1C1c2ccc3ccccc3c2Oc2ncn(CCN(C)C)c(=N)c21 (stereo unspecified) ?
GRK2 inh: 0; VLA-4 inh: 20; Pemphigus Ab inh: 102; HDAC3 inh: 0; LANA-H2A inh: -1
